# How the values were obtained:
# Experiment in all cases: DAPPL (digital affinity profiling via proximity ligation, sequencing); 10 mM Tris-HCl pH 7.5, 50 mM NaCl, 1 mM DTT, 4% glycerol, room temperature, 30 min; GST-TFs on glutathione beads, 16-mer random dsDNA library, 0.1% formaldehyde crosslink after washing; high values mean tight binding
# FLI1 = biological target: T1, FLI1 (Homo sapiens, UniProt Q01543 1-452); conditions: protein: recombinant; tags: N-terminal GST; dsDNA, one strand shown
# T1 sequence: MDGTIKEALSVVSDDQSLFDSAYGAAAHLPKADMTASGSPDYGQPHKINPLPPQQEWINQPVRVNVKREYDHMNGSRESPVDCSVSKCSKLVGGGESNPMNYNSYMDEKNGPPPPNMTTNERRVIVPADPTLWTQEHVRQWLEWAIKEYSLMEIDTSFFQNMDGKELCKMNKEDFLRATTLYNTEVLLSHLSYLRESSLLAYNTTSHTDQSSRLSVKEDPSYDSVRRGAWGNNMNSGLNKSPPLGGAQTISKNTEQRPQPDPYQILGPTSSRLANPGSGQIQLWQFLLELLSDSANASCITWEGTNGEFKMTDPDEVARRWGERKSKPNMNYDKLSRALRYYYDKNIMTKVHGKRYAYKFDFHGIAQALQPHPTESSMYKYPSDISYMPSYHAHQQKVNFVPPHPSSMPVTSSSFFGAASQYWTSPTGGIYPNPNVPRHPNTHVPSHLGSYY
# Summary of the method: (§1)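 Human transcription factors fused to GST were expressed in yeast, captured on glutathione beads, given DNA barcodes and pooled with a GST-only negative control. Pools were incubated with 200 nmole of a 16-mer random double-stranded DNA library in Tris/NaCl/DTT/glycerol buffer at room temperature for 30 min. They were then washed, crosslinked with 0.1% formaldehyde, proximity-ligated (BsaI/T4 ligase, 1 h, 37 °C), PCR-amplified and sequenced on an Illumina NextSeq500. Binding signal is each 6-mer's read frequency for a factor divided by its frequency for the GST control.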
# ELK1 = biological target: T2, ELK1 (Homo sapiens, UniProt P19419 1-428); conditions: protein: recombinant; tags: N-terminal GST; dsDNA, one strand shown
# T2 sequence: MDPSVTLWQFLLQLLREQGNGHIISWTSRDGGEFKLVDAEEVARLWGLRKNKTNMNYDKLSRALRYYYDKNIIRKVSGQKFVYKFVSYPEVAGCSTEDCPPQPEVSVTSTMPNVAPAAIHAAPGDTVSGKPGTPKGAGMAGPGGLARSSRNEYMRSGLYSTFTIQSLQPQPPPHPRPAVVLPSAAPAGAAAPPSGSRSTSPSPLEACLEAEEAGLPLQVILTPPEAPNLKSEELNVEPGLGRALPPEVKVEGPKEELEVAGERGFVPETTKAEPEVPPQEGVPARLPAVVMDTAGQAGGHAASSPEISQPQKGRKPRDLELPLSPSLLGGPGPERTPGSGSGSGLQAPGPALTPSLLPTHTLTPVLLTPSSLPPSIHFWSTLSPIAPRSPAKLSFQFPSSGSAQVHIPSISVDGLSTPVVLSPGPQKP
# Summary of the method: as §1
# GABPA = biological target: T3, GABPA (Homo sapiens, UniProt Q06546 1-454); conditions: protein: recombinant; tags: N-terminal GST; dsDNA, one strand shown
# T3 sequence: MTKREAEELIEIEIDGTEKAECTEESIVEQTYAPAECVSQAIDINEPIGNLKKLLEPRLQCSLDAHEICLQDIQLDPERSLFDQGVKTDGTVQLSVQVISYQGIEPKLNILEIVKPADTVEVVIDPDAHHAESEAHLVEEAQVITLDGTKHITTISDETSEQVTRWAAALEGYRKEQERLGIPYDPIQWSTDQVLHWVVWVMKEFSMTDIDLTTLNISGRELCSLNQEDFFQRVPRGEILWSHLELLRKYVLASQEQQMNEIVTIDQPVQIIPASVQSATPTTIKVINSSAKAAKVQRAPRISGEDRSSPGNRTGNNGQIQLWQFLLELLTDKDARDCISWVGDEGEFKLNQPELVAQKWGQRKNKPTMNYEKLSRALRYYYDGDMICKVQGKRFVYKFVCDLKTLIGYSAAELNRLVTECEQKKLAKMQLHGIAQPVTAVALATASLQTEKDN
# Summary of the method: as §1
# ERG = biological target: T4, ERG (Homo sapiens, UniProt P11308 1-479); conditions: protein: recombinant; tags: N-terminal GST; dsDNA, one strand shown
# T4 sequence: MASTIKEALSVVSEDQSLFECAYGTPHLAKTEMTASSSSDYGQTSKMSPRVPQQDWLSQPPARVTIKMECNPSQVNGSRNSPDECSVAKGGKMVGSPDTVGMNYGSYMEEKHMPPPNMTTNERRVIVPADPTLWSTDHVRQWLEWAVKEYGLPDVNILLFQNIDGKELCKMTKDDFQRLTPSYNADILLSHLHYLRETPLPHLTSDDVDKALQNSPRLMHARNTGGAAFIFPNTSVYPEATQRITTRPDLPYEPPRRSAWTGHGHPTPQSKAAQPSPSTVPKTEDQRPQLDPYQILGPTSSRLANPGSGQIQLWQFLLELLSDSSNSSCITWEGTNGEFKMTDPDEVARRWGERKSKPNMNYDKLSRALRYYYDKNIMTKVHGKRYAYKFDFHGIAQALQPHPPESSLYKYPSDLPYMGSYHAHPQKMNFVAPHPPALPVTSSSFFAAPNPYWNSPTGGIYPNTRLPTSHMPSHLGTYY
# Summary of the method: as §1
# ELF1 = ELF1 (Homo sapiens, UniProt P32519 1-619); conditions: protein: recombinant; tags: N-terminal GST; dsDNA, one strand shown
# ELF1, sequence (P32519 whole entry): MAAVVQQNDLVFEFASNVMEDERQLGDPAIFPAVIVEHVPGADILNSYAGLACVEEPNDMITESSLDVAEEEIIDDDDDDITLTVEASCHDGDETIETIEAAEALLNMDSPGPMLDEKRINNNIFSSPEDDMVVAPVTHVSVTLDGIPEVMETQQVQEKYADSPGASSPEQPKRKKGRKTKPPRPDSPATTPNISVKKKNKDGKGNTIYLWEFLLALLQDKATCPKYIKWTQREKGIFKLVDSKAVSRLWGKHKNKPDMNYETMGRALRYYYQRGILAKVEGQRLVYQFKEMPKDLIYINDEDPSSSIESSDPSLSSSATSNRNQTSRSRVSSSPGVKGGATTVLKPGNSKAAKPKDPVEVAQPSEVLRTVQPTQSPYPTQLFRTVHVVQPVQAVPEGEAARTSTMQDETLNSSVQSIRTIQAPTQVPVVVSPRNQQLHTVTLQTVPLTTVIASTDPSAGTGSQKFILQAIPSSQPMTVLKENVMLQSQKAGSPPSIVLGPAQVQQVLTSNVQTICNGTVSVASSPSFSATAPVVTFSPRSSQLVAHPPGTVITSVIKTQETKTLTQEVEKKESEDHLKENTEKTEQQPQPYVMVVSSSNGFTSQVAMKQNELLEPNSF
# Summary of the method: as §1
# EHF = biological target: T5, EHF (Homo sapiens, UniProt Q9NZC4 1-300); conditions: protein: recombinant; tags: N-terminal GST; dsDNA, one strand shown
# T5 sequence: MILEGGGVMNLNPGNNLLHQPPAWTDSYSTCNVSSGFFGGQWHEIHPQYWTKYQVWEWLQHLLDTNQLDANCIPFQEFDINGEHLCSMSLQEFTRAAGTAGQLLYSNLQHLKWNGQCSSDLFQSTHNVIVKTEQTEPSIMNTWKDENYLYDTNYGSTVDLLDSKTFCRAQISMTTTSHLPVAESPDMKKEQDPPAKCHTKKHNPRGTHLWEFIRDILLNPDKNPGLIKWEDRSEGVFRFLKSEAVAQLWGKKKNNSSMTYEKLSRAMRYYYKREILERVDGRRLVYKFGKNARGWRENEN
# Summary of the method: as §1
# SPI1 = SPI1 (Homo sapiens, UniProt P17947 1-270); conditions: protein: recombinant; tags: N-terminal GST; dsDNA, one strand shown
# Summary of the method: as §1
# SPIB = SPIB (Homo sapiens, UniProt Q01892 1-262); conditions: protein: recombinant; tags: N-terminal GST; dsDNA, one strand shown
# SPIB, sequence (Q01892 whole entry): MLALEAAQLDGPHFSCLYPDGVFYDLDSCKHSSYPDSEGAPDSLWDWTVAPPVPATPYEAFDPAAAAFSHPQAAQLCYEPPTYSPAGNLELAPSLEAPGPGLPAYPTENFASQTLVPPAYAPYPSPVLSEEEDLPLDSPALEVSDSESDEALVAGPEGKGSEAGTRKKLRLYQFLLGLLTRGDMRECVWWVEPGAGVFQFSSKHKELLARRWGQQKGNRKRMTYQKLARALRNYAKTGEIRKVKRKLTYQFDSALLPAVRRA
# Summary of the method: as §1
# ELK3 = biological target: T6, ELK3 (Homo sapiens, UniProt P41970 1-407); conditions: protein: recombinant; tags: N-terminal GST; dsDNA, one strand shown
# T6 sequence: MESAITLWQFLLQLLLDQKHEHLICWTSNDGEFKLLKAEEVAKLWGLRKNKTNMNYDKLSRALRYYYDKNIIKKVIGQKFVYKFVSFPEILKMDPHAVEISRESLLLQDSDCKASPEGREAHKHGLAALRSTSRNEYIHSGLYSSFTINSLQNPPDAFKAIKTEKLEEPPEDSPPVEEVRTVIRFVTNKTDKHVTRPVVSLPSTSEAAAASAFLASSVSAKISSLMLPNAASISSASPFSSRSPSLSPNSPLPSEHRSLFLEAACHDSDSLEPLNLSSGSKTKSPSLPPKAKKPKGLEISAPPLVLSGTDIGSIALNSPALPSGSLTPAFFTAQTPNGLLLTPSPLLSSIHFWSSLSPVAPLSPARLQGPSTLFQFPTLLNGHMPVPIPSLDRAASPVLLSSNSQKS
# Summary of the method: as §1
# FEV = biological target: T7, FEV (Homo sapiens, UniProt Q99581 1-238); conditions: protein: recombinant; tags: N-terminal GST; dsDNA, one strand shown
# T7 sequence: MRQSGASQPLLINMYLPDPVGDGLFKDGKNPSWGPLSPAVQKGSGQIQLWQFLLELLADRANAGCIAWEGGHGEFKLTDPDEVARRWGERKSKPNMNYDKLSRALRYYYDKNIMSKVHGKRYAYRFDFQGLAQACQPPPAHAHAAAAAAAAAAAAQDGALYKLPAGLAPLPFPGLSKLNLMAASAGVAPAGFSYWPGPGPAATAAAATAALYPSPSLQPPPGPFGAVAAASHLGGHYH
# Summary of the method: as §1
# ETV5 = ETV5 (Homo sapiens, UniProt P41161 1-510); conditions: protein: recombinant; tags: N-terminal GST; dsDNA, one strand shown
# ETV5, sequence (P41161 whole entry): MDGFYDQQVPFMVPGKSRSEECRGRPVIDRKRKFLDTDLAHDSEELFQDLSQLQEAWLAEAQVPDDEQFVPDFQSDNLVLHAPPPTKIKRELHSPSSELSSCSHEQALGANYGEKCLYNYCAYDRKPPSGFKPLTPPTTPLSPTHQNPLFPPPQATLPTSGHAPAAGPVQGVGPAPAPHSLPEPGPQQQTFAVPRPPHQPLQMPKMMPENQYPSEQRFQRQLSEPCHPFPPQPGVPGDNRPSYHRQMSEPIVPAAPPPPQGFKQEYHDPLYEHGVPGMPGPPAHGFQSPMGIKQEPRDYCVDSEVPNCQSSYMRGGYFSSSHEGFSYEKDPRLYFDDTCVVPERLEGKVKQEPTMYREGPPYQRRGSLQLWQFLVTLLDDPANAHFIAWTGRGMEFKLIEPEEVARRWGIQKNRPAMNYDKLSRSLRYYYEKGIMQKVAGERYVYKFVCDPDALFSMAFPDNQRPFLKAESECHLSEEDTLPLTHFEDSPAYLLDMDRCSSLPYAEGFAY
# Summary of the method: as §1
# HSF1 = HSF1 (Homo sapiens, UniProt Q00613 1-529); conditions: protein: recombinant; tags: N-terminal GST; chain copies: 3; dsDNA, one strand shown
# HSF1, sequence (Q00613 whole entry): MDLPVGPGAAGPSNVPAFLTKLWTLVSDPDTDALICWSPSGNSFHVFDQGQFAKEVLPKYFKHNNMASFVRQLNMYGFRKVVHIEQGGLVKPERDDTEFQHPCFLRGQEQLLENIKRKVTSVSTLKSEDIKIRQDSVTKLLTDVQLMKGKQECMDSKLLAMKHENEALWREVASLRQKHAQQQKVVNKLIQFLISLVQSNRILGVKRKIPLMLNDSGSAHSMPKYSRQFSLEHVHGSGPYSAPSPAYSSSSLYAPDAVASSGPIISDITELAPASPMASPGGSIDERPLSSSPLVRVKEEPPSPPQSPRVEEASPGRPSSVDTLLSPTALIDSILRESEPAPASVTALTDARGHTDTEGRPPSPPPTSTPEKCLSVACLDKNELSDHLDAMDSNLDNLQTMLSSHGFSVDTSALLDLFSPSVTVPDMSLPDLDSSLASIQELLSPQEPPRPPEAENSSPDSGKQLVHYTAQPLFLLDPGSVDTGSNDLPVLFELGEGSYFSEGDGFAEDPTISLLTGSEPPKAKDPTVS
# Summary of the method: as §1
# SPIC = biological target: T8, SPIC (Homo sapiens, UniProt Q8N5J4 1-248); conditions: protein: recombinant; tags: N-terminal GST; dsDNA, one strand shown
# T8 sequence: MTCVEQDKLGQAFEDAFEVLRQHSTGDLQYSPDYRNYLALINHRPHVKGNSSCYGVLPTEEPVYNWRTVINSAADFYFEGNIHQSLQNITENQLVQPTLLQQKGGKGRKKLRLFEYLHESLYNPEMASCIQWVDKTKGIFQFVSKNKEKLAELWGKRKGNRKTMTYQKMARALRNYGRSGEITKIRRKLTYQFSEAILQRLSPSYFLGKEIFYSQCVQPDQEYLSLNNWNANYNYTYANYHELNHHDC
# Summary of the method: as §1
# ELF4 = ELF4 (Homo sapiens, UniProt Q99607 1-663); conditions: protein: recombinant; tags: N-terminal GST; dsDNA, one strand shown
# ELF4, sequence (Q99607 whole entry): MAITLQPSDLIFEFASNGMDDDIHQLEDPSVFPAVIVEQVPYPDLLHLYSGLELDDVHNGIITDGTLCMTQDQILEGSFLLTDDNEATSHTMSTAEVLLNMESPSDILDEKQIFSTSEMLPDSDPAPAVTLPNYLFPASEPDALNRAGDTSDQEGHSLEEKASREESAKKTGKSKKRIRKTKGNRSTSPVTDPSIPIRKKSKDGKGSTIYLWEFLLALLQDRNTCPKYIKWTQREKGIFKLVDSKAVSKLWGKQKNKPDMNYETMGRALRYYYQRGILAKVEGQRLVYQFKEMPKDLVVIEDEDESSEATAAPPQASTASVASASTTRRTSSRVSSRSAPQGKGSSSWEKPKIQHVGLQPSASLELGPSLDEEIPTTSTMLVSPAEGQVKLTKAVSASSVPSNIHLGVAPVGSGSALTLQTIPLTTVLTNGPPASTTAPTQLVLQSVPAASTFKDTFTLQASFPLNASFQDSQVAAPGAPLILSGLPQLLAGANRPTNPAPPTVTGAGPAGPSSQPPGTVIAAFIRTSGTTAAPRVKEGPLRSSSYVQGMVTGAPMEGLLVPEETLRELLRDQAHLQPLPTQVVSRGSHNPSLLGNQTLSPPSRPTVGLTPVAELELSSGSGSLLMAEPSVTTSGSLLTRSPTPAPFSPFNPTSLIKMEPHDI
# Summary of the method: as §1
# ELK4 = biological target: T9, ELK4 (Homo sapiens, UniProt P28324-2 1-405); conditions: protein: recombinant; tags: N-terminal GST; dsDNA, one strand shown
# T9 sequence: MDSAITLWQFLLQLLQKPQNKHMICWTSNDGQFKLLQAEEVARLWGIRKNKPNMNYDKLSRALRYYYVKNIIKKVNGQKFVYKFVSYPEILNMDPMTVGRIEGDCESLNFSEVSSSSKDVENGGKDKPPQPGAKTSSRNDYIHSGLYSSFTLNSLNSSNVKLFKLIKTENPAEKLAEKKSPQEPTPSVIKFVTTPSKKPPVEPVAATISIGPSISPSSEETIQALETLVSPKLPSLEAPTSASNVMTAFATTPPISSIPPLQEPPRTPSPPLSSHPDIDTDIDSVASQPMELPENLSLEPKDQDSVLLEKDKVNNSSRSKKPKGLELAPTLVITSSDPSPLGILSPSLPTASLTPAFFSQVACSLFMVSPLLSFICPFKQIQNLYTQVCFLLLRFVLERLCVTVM
# Summary of the method: as §1
# ETV2 = biological target: T10, ETV2 (Homo sapiens, UniProt O00321 1-342); conditions: protein: recombinant; tags: N-terminal GST; dsDNA, one strand shown
# T10 sequence: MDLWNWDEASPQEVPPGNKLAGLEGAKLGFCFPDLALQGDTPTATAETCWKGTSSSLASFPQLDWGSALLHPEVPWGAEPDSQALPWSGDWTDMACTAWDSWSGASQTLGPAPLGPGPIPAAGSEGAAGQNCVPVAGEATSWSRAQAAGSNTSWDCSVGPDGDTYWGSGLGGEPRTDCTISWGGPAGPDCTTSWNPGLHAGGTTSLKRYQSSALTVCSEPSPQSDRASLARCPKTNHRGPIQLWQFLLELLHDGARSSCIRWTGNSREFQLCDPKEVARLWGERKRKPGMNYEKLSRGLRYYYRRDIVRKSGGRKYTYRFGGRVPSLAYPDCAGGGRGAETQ
# Summary of the method: as §1
# ELF3 = biological target: T11, ELF3 (Homo sapiens, UniProt P78545 1-371); conditions: protein: recombinant; tags: N-terminal GST; dsDNA, one strand shown
# T11 sequence: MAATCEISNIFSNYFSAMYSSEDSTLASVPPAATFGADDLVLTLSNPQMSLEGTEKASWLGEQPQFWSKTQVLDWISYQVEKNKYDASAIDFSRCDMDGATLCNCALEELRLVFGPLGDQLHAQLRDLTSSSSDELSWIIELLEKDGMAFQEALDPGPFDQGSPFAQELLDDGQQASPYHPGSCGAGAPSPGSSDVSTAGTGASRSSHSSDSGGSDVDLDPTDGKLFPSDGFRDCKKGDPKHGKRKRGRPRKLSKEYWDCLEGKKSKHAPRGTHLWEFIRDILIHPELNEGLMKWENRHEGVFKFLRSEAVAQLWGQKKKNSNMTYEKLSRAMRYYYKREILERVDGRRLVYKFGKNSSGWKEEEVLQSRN
# Summary of the method: as §1
# CRX = CRX (Homo sapiens, UniProt O43186 1-299); conditions: protein: recombinant; tags: N-terminal GST; dsDNA, one strand shown
# CRX, sequence (O43186 whole entry): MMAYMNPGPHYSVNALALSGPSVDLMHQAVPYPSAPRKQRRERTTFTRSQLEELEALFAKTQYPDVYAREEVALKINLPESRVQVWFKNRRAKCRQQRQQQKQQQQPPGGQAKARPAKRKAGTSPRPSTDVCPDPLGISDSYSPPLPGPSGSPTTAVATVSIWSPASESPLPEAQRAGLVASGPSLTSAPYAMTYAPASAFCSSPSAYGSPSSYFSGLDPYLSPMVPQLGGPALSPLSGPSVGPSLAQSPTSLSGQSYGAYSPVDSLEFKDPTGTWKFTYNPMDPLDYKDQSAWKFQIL
# Summary of the method: as §1
# ETV1 = ETV1 (Homo sapiens, UniProt P50549 1-477); conditions: protein: recombinant; tags: N-terminal GST; dsDNA, one strand shown
# ETV1, sequence (P50549 whole entry): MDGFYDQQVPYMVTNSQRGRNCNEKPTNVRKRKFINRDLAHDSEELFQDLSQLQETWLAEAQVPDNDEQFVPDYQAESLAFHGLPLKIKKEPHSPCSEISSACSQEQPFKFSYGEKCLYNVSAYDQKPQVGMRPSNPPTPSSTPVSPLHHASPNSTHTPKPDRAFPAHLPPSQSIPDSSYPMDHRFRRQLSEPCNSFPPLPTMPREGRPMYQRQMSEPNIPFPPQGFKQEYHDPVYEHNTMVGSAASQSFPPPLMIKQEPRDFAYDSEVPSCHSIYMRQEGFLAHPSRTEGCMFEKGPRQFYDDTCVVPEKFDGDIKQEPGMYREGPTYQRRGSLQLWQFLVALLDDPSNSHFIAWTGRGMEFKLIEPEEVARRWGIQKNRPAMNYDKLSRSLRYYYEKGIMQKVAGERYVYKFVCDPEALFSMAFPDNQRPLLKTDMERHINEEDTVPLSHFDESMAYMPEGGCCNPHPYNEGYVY
# Summary of the method: as §1
sequence,measurement,setting,value
ACAAAT,binding signal,FLI1,"1.09 fold enrichment (6-mer frequency, TF over GST control)"
same,binding signal,ELK1,"1.18 fold enrichment (6-mer frequency, TF over GST control)"
same,binding signal,GABPA,"1.12 fold enrichment (6-mer frequency, TF over GST control)"
same,binding signal,ERG,"1.15 fold enrichment (6-mer frequency, TF over GST control)"
same,binding signal,ELF1,"1.15 fold enrichment (6-mer frequency, TF over GST control)"
same,binding signal,EHF,"1.19 fold enrichment (6-mer frequency, TF over GST control)"
same,binding signal,SPI1,"1.17 fold enrichment (6-mer frequency, TF over GST control)"
same,binding signal,SPIB,"1.11 fold enrichment (6-mer frequency, TF over GST control)"
same,binding signal,ELK3,"1.14 fold enrichment (6-mer frequency, TF over GST control)"
same,binding signal,FEV,"1.16 fold enrichment (6-mer frequency, TF over GST control)"
same,binding signal,ETV5,"1.16 fold enrichment (6-mer frequency, TF over GST control)"
same,binding signal,HSF1,"1.17 fold enrichment (6-mer frequency, TF over GST control)"
same,binding signal,SPIC,"1.12 fold enrichment (6-mer frequency, TF over GST control)"
same,binding signal,ELF4,"1.18 fold enrichment (6-mer frequency, TF over GST control)"
same,binding signal,ELK4,"1.04 fold enrichment (6-mer frequency, TF over GST control)"
same,binding signal,ETV2,"1.16 fold enrichment (6-mer frequency, TF over GST control)"
same,binding signal,ELF3,"1.22 fold enrichment (6-mer frequency, TF over GST control)"
same,binding signal,CRX,"1.29 fold enrichment (6-mer frequency, TF over GST control)"
same,binding signal,ETV1,"1.15 fold enrichment (6-mer frequency, TF over GST control)"

# From article PMC7862700, “An all-to-all approach to the identification of sequence-specific readers for epigenetic DNA modifications on cytosine”
